HT1080 IDH1KD tx = HT-1080 IDH1 knockdown cell toxicity (counter line). HT-1080 IDH1 knockdown viability, ATP luminescence, 48 h. Potency, µM (series often up to 46.1 µM), inactives show top-dose activity, negative = toxicity, usual class: cytotoxic. hit rate 2% among 360,000. AID 686971;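 note: 0% = DMSO wells and -100% = cell-free medium wells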
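Cytotoxicity counter-line: IDH1KD HT-1080, 48 h, CellTiter-Glo. Curves classed by r2, magnitude and activity.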
KB-3-1 cytotox = kills parental KB-3-1 adenocarcinoma cells; hit rate 1.4% among 400,000; AID 1347075; Potency, µM (series often up to 46.1 µM), hits mostly cytotoxic; KB-3-1 viability, CellTiter-Glo ATP luminescence, 72 h; note: nearly all actives have a fitted effect of over 60% in size
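Parental KB-3-1 adenocarcinoma cells in phenol-red-free DMEM with 10% FBS were pin-treated with compounds at several concentrations, incubated 72 h at 37 °C, and viability read by CellTiter-Glo luminescence; concentration-effect curves were fitted after normalization.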
HT1080-NT tox = kills 2HG-producing HT-1080-NT fibrosarcoma cells; HT-1080-NT fibrosarcoma viability, CellTiter-Glo ATP luminescence, 48 h; Potency, µM (series often up to 46.1 µM), inactives show top-dose activity, negative = less viability, most hits filed as cytotoxic; hit rate 1.6% among 360,000; AID 686970;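 note: NT is the 2HG producing partner of a matched IDH1 knockdown line; 0% = DMSO-treated cells and -100% = media-only wells without cells; nearly all actives have a fitted effect of over 55% in size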
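A 48-hour cytotoxicity screen used HT-1080-NT cells plated 2 hours before compound delivery. ATP-based CellTiter-Glo luminescence measured viability, normalized to DMSO and no-cell controls.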
KB-V1 cytotox = KB-V1 MDR subline cytotoxicity; KB-V1 MDR cells viability, CellTiter-Glo, 72 h; Potency, µM (highest dose often 46.1 µM), usual class: cytotoxic; hit rate 3.4% among 400,000; AID 1347076; note: nearly all actives have a fitted effect of over 60% in size
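Cytotoxicity toward P-gp-expressing KB-V1 cells was determined as loss of CellTiter-Glo luminescence after 72 h at 37 degrees C. Compounds were tested in quantitative HTS format across a concentration range, with curves fitted to normalized data.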
DT40 TDP1 CPT = DT40-hTDP1 cell growth loss with CPT | chicken DT40 Tdp1-/-;hTDP1 cells + 20 nM CPT, ATP luminescence, 48 h | Potency, µM (series often up to 46.2 µM), without a hit: at the highest dose activity change, negative = growth inhibition, actives largely listed as inhibitors | hit rate 12% among 420,000; note: nearly all actives have a fitted effect of over 55% in size
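Chicken DT40 Tdp1-/- cells complemented with human TDP1, 400 cells/well, exposed to compounds plus 20 nM camptothecin for at least 48 h at 37 C; viability read as ATP content by CellTiter-Glo luminescence.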
TDP1 cell noCPT = qHTS for Inhibitors of human tyrosyl-DNA phosphodiesterase 1 (TDP1): qHTS in cells in absence of CPT; DT40 Tdp1-/- hTDP1 cells, no CPT, ATP luminescence, 48 h; Potency, µM (titrated, usually from 46.2 µM), for the others: at the top dose activity change, negative = growth inhibition, most hits filed as inhibitors; hit rate 15% among 420,000; note: nearly all actives have a fitted effect of over 55% in size
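Growth kinetics read by CellTiter-Glo luminescence after ≥48 hr at 37 °C. Cells: DT40 Tdp1-/- stably carrying human TDP1, 400 per well, compound exposure in the absence of CPT (DMSO vehicle).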
Active calls of the source: *. Compounds with a hit are over-represented: about 19% of the library has one in this group of screens. Calls come from the whole dose curve; as a rule, active = well fitted curve in the direction sought with a large enough effect; inconclusive = small, poorly fitted or top-dose-only effect, or another doubt; inactive = no such curve, though single readings can be large; an effect the other way counts as inactive or inconclusive. Unless noted, % is set by controls: 0 for no effect and ±100 for the full control effect; potency is the fitted concentration of half-maximal effect.

Results for CC(C)c1nnc(NC(=O)c2nc(S(=O)(=O)Cc3ccccc3)ncc2Cl)s1 ?
HT1080 IDH1KD tx: 6.51µM*; KB-3-1 cytotox: inconclusive; HT1080-NT tox: 7.31µM*; KB-V1 cytotox: inconclusive; DT40 TDP1 CPT: 5.8µM*; TDP1 cell noCPT: 9.2µM*

What do the screens show for `O=C(CSCc1cccc(CSCC(=O)Nc2ccc3ccccc3c2)n1)Nc1ccc2ccccc2c1`?
HT1080 IDH1KD tx: -18.8%; KB-3-1 cytotox: inconclusive; HT1080-NT tox: -7.2%; KB-V1 cytotox: 23.1µM*; DT40 TDP1 CPT: inconclusive; TDP1 cell noCPT: 14.6µM*

What do the screens show for `c1ccc(C(Nc2cccnc2)c2ccccc2)cc1`?
HT1080 IDH1KD tx: 12.8%; KB-3-1 cytotox: inactive; HT1080-NT tox: 13.3%; KB-V1 cytotox: 20.6µM*; DT40 TDP1 CPT: inconclusive; TDP1 cell noCPT: inconclusive

Results for Cc1cccc(NC(=O)COC(=O)c2ccccc2-c2nc3ccccc3s2)c1C ?
HT1080 IDH1KD tx: -26.9%; KB-3-1 cytotox: inactive; HT1080-NT tox: -21.1%; KB-V1 cytotox: inconclusive; DT40 TDP1 CPT: inconclusive; TDP1 cell noCPT: inconclusive

How did CCN1C=C(C(=O)OC)C(c2cccc(OC)c2OC)C(C(=O)OC)=C1 do in these assays?
HT1080 IDH1KD tx: 13.1%; KB-3-1 cytotox: inactive; HT1080-NT tox: 0.0%; KB-V1 cytotox: inconclusive; DT40 TDP1 CPT: -7.9%; TDP1 cell noCPT: -0.5%

How did CCOc1ccc2nc(N3CCN(C(=O)c4ccco4)CC3)sc2c1 do in these assays?
DT40 TDP1 CPT: inconclusive; TDP1 cell noCPT: 18.4µM*

How did Cc1ccc(C(=O)CCC(=O)OCC(=O)N2CCN(S(=O)(=O)c3ccc(C)cc3C)CC2)cc1 do in these assays?
HT1080 IDH1KD tx: -4.2%; KB-3-1 cytotox: inactive; HT1080-NT tox: -1.7%; KB-V1 cytotox: inactive; DT40 TDP1 CPT: -24.2%; TDP1 cell noCPT: -2.3%

Results for COc1ccc(Oc2ncc3nc(-c4cccs4)c(=O)n(Cc4cccc(OC)c4)c3n2)cc1 ?
DT40 TDP1 CPT: -0.6%; TDP1 cell noCPT: -21.1%

How did COc1cc(NC(=O)CSc2nc3nc(C)c(Cc4ccccc4)c(C)n3n2)cc(OC)c1OC do in these assays?
KB-3-1 cytotox: inactive; KB-V1 cytotox: inactive; DT40 TDP1 CPT: 20.6µM*; TDP1 cell noCPT: 20.6µM*

What do the screens show for `COc1ccccc1-n1c(CNC(=O)c2ccc(S(=O)(=O)N3CCCCC3)cc2)n[nH]c1=S`?
HT1080 IDH1KD tx: 8.3%; KB-3-1 cytotox: inactive; HT1080-NT tox: 0.0%; KB-V1 cytotox: inactive; DT40 TDP1 CPT: -5.7%; TDP1 cell noCPT: -3.7%

How did O=C(NCc1ccccc1Cl)c1cccc(OC2CCN(C(=O)C3CC3)CC2)c1 do in these assays?
HT1080 IDH1KD tx: -4.3%; KB-3-1 cytotox: inconclusive; HT1080-NT tox: -8.2%; KB-V1 cytotox: 6.51µM*; DT40 TDP1 CPT: 16.4µM*; TDP1 cell noCPT: inconclusive

What do the screens show for `O=C(C[C@H]1C/C=C\CC[C@H](Cc2ccc(F)cc2)C(=O)OCCNC1=O)NCCO`?
HT1080 IDH1KD tx: 4.1%; KB-3-1 cytotox: inactive; HT1080-NT tox: 11.4%; KB-V1 cytotox: inactive; DT40 TDP1 CPT: -8.8%; TDP1 cell noCPT: 2.4%

How did COc1cccc(-n2nnnc2SCC(=O)Nc2ccc(C(C)=O)cc2)c1 do in these assays?
HT1080 IDH1KD tx: 14.6%; KB-3-1 cytotox: inactive; HT1080-NT tox: 9.4%; KB-V1 cytotox: inactive; DT40 TDP1 CPT: 25.9µM*; TDP1 cell noCPT: 23.1µM*

What do the screens show for `Cn1c(=O)n(CC(=O)N2CCOCC2)c2ccccc21`?
HT1080 IDH1KD tx: 10.2%; KB-3-1 cytotox: inactive; HT1080-NT tox: 6.1%; KB-V1 cytotox: inactive; DT40 TDP1 CPT: -1.1%; TDP1 cell noCPT: 1.6%

How did CCOc1ccc(-n2c(-c3ccc(Br)cc3)c[n+]3c2CCCCC3)cc1 do in these assays?
HT1080 IDH1KD tx: inconclusive; KB-3-1 cytotox: inconclusive; HT1080-NT tox: 8.2µM*; KB-V1 cytotox: inactive; DT40 TDP1 CPT: 4.61µM*; TDP1 cell noCPT: 0.366µM*

How did CCOc1cc(/C=N/NC(=O)c2ccc(NC(=O)C3CC3)cc2)ccc1O do in these assays?
HT1080 IDH1KD tx: -4.3%; KB-3-1 cytotox: inactive; HT1080-NT tox: -7.7%; KB-V1 cytotox: inactive; DT40 TDP1 CPT: inconclusive; TDP1 cell noCPT: -17.6%

Results for COc1ccc(S(=O)(=O)NCc2csc(C)n2)cc1OC ?
HT1080 IDH1KD tx: 3.2%; KB-3-1 cytotox: inactive; HT1080-NT tox: 4.7%; KB-V1 cytotox: inactive; DT40 TDP1 CPT: 7.4%; TDP1 cell noCPT: 12.2%

Results for COc1cc2c(cc1NC(=O)COc1ccc3ccccc3c1)oc1ccccc12 ?
HT1080 IDH1KD tx: 4.6%; KB-3-1 cytotox: inactive; HT1080-NT tox: 5.4%; KB-V1 cytotox: inactive; DT40 TDP1 CPT: inconclusive; TDP1 cell noCPT: inconclusive

Results for CCOc1ccc(/C=C(\C#N)C(=O)Nc2sc3c(c2C(=O)OC)CCC3)cc1OC ?
KB-3-1 cytotox: inactive; KB-V1 cytotox: inactive; DT40 TDP1 CPT: 2.9%; TDP1 cell noCPT: 7.1%

Results for CCCn1c(N)c(C(=O)COC(=O)/C=C/c2ccc(OC(F)F)c(OC)c2)c(=O)[nH]c1=O ?
HT1080 IDH1KD tx: inconclusive; KB-3-1 cytotox: inconclusive; HT1080-NT tox: -28.7%; KB-V1 cytotox: inactive; DT40 TDP1 CPT: -1.8%; TDP1 cell noCPT: inconclusive

How did O=C(O)CSc1nnnn1C1CCCCC1 do in these assays?
HT1080 IDH1KD tx: 12.3%; KB-3-1 cytotox: inactive; HT1080-NT tox: 14.3%; KB-V1 cytotox: inactive; DT40 TDP1 CPT: inconclusive; TDP1 cell noCPT: inconclusive

What do the screens show for `COc1ccc(N2CC(NC(=O)c3ccc4ccccc4c3)CC2=O)cc1OC` (stereo not given)?
HT1080 IDH1KD tx: -2.1%; KB-3-1 cytotox: inactive; HT1080-NT tox: -1.7%; KB-V1 cytotox: inactive; DT40 TDP1 CPT: inconclusive; TDP1 cell noCPT: inconclusive

How did CC(C(=O)Nc1ccc(F)c(F)c1F)N(C)Cc1cccs1 (stereo not given) do in these assays?
HT1080 IDH1KD tx: 7.9%; KB-3-1 cytotox: inactive; HT1080-NT tox: 24.9%; KB-V1 cytotox: inconclusive; DT40 TDP1 CPT: inconclusive; TDP1 cell noCPT: -1.7%

Results for CCOC1(OCC)OC(c2ccccc2)=C(C#N)C(C=Cc2ccccc2)C1(OCC)OCC (stereo not given) ?
HT1080 IDH1KD tx: -24.1%; KB-3-1 cytotox: inconclusive; HT1080-NT tox: -5.8%; KB-V1 cytotox: inconclusive; DT40 TDP1 CPT: inconclusive; TDP1 cell noCPT: 20.6µM*

Screening data (PubChem BioAssay)
